The values below come from PubChem BioAssay AID2275 (Broad Institute, 2010).

In all, about 30,000 compounds went through this assay and about 190 (0.63%) were called active. This is one part of a sample in which actives are shown more often than they occur. No stated cut-off is given here; in the data, active means viability loss activity score above about 50%; inconclusive means no clear call, values can overlap the other calls; inactive means below about 35%.

The nature of the assay: cytotoxicity in HRASV12-transformed BJ fibroblasts – cell-based, luminescence, CellTiterGlo ATP, primary screen (AID 2275).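 Further: higher score means fewer live cells and less ATP luminescence.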 The settings on record: BJeLR fibroblasts viability, 48 h, hits give high values, HRASV12, hTERT and SV40 LT/ST transformed, concentration not given here.
`CCOC(=O)c1c(NC(=S)Nc2ccc(OC)cc2)sc2c1CC(C(C)C)OC2` (stereo unspecified): the viability loss activity score is 3.67% (inactive).

In the case of `Cc1ccc(S(=O)(=O)n2c(C)cc(C(=O)O)c2C)cc1`, the viability loss activity score was -6.81% (inactive).

With `CC1=C(C(=O)OCc2ccccc2)OC(N)=C(C#N)C1c1ccc(F)cc1` (stereo unspecified), the viability loss activity score is 1.52% (inactive). Turning to `Cc1cccc(C(=O)Nc2ccc(NC(=O)c3ccco3)cc2)c1`, the viability loss activity score was 0.303% (inactive). With `COc1ccc(CN(C)C[C@H]2Oc3c(NC(=O)C4CCCCC4)cccc3C(=O)N([C@@H](C)CO)C[C@@H]2C)cc1`, the viability loss activity score was 0.512% (inactive). Under `O=C(NC1CCCC1)c1cc(-c2ccc(Br)cc2)on1` stands -5.17% (inactive); under `C[C@H]1CN([C@@H](C)CO)C(=O)c2cc(NC(=O)Cc3cn(C)c4ccccc34)ccc2O[C@H]1CN(C)Cc1ccc(Cl)c(Cl)c1`, -2.28% (inactive); under `Cc1cccc[n+]1C/C=C\c1ccccc1`, 13.2% (inactive). On to `COC(Cn1c(SCC(=O)c2cccc(C(F)(F)F)c2)nnc1-c1ccc(Cl)cc1)OC`, for which the viability loss activity score is 2.18% (inactive). Take `CCCCN(C)S(=O)(=O)c1ccc2c(c1)oc(=O)n2C`: the viability loss activity score was -1.52% (inactive). To `N/C(C[n+]1ccccc1)=N\O` belongs -4.49% (inactive); to `CC(C)c1ccc(S(=O)(=O)N2CCN(S(=O)(=O)c3ccc(C(C)C)cc3)C(C)C2)cc1` (stereo unspecified), 4.1% (inactive); to `CC(C)Nc1ccc(-n2nc3ccccc3[n+]2[O-])cc1`, 2.31% (inactive). Under `O=c1cc(N2CCN(c3ccccc3)CC2)[nH]c(=O)n1-c1ccc(Cl)cc1` stands 2.58% (inactive); under `N=c1n(CC(=O)c2ccc(Cl)c(Cl)c2)c2ccccc2n1Cc1ccccc1`, 0.84% (inactive); under `COc1ccc(NC(=O)Nc2cccc3c2O[C@@H](CN(C)C(=O)NC(C)C)[C@H](C)CN([C@H](C)CO)C3=O)cc1`, -0.272% (inactive). Under `COc1ccc(S(=O)(=O)N(C)C[C@H]2Oc3ccc(N(C)C)cc3C(=O)N([C@@H](C)CO)C[C@@H]2C)cc1` stands 0.729% (inactive); under `COc1ccc(-c2coc3c(C)c4oc(=O)c5cc(OC)ccc5c4cc23)cc1`, -3.61% (inactive). Turning to `CC1=C(C(=O)OC2CC(C)CCC2C(C)C)C(c2ccc(Br)cc2)n2nnnc2N1` (stereo unspecified), the viability loss activity score is -1.4% (inactive).

As to `CCN1C(=O)c2cccc3c(NC(=S)NC(=O)c4ccccc4)ccc1c23`, the viability loss activity score was 2.04% (inactive). To `CCS(=O)(=O)C(=C(Nc1ccccc1)Nc1ccccc1)S(=O)(=O)CC` belongs 21.6% (inactive); to `Cn1c(Cc2nc(-c3cnccn3)no2)nnc1SCC(=O)Nc1ccc(Cl)cc1`, -7.21% (inactive); to `C=CC[C@H]1Cc2ccccc2[C@H](CC=C)N1`, 5.12% (inactive). To `CC1OC(OC2C(OC3C(O[C@H]4CC[C@@]5(C)C(CC[C@]6(C)C5CC=C5[C@@H]7CC(C)(C)C[C@@H](O)[C@]7(C)CC[C@]56C)C4(C)C)OC(C(=O)O)C(O)C3O)OC(CO)C(O)C2O)C(O)C(O)C1O` (stereo partly specified) belongs 2.12% (inactive); to `COc1cc2c(cc1OC)C1CN3CCc4cc(OC)c(OC)cc4C3CN1CC2` (stereo unspecified), 18.2% (inactive). Under `CCCCN(Cc1ccccc1)S(=O)(=O)c1ccc2c(c1)oc(=O)n2CC(=O)OCC` stands -1.44% (inactive); under `C[C@@H]1CN([C@H](C)CO)C(=O)c2cc(NS(=O)(=O)c3ccc(Cl)cc3)ccc2O[C@@H]1CN(C)CC1CCCCC1`, -2.47% (inactive); under `Cc1ccc2c(c1)N(CCC(=O)NC1CCC(C)CC1)C(=O)CO2` (stereo unspecified), -1.39% (inactive).

For `O=C1C2=C(Nc3ccccc3S(=O)(=O)C2c2ccc(Cl)cc2)c2ccccc21` (stereo unspecified), the viability loss activity score is 0.962% (inactive). Under `NC1=NC(=O)C(Cc2cccc(Cl)c2)S1` (stereo unspecified) stands -0.141% (inactive); under `COc1ccc(/C=C/C(=O)O[C@@H]2[C@@H](OC(=O)/C=C/c3ccc(OC)cc3)[C@H](C)O[C@@H](O[C@H]3[C@@H]4C=CO[C@@H](O[C@@H]5O[C@H](CO)[C@@H](O)[C@H](O)[C@H]5O)[C@@H]4[C@@]4(CO)O[C@@H]34)[C@@H]2OC(C)=O)cc1`, -3.51% (inactive). `Cc1ccc(OCC(=O)Nc2ccc(-c3nn4c(C)nnc4s3)cc2)cc1`: the viability loss activity score was -1.91% (inactive). Regarding `CCOC(=O)C1CCN(S(=O)(=O)c2ccc(N3C(=O)CC4(CCCC4)C3=O)c(Cl)c2)CC1`, the viability loss activity score was 1.47% (inactive). To `O=C1c2ccccc2C(=O)N1CCCC(=O)n1ccc2ccccc21` belongs -4.38% (inactive); to `Cc1c(C(=O)OC2CCCC2)[nH]c2c1C(=O)CCC2`, -0.399% (inactive); to `CC(C)n1c(SCC(=O)O)nc2cc(Cl)ccc21`, 2.11% (inactive). As for `CCC1CCCCN1C(=O)c1ccc(F)cc1` (stereo unspecified), the viability loss activity score was 5.08% (inactive). On to `Cc1cc(-c2nc(C)c(-c3nnc(SCC(=O)Nc4ccccc4)n3C)s2)no1`, for which the viability loss activity score was -2.45% (inactive). Consider `O=C(O)c1ccc(CNCCc2ccccc2)s1`, for which the viability loss activity score was 0.164% (inactive). Take `O=C(Nn1cnc2ccccc2c1=O)c1ccccc1`: the viability loss activity score is 3.68% (inactive). Regarding `O=C(CCSc1nc(-c2ccco2)cc(C(F)(F)F)n1)N1CCCCC1`, the viability loss activity score is -3.03% (inactive). To `COc1ccc(S(=O)(=O)Nc2cccc3c2O[C@@H](CN(C)Cc2ccc(-c4ccccc4)cc2)[C@H](C)CN([C@H](C)CO)C3=O)cc1` belongs 1.26% (inactive); to `CCc1c(C)c(C#N)c2nc3ccccc3n2c1-n1ccnc1`, 1.77% (inactive). Under `CC(=O)N(c1nc(-c2cc3ccccc3oc2=O)cs1)c1cccc(C)c1C` stands 5.58% (inactive). Take `O=C(Nc1ccncc1)c1cccc(COc2ccc3ccccc3c2)c1`: the viability loss activity score is 12.1% (inactive).

For `Oc1ccc(CN2CCCC2)c2cccnc12`, the viability loss activity score was -4.68% (inactive).

In the case of `O=C(O)CSc1nnc(COc2ccc(Cl)cc2)n1-c1ccc(Br)cc1`, the viability loss activity score is 0.406% (inactive).

Regarding `Cc1ccc(NC(=S)Nc2ccc(C)cc2)cc1`, the viability loss activity score is 2.21% (inactive). As for `CCCC(=O)N1CCC(c2c[nH]c3ccccc23)(c2c[nH]c3ccccc23)CC1`, the viability loss activity score is 5.31% (inactive). In the case of `Cc1ccc(S(=O)(=O)N(C)C[C@@H]2Oc3c(NC(=O)NC(C)C)cccc3C(=O)N([C@H](C)CO)C[C@H]2C)cc1`, the viability loss activity score was 0.297% (inactive).

As to `Cc1ccc(S(=O)(=O)c2no[n+]([O-])c2S(=O)(=O)c2ccc(C)cc2)cc1`, the viability loss activity score was 62% (active).

For the molecule `O=C(NCCc1ccccc1)c1nnc(Cc2ccc(F)cc2)o1`, the viability loss activity score is -0.807% (inactive). Take `C[C@H](CO)N1C[C@H](C)[C@H](CN(C)S(=O)(=O)c2cccs2)Oc2c(NC(=O)Nc3ccc4c(c3)OCO4)cccc2C1=O`: the viability loss activity score is 1.64% (inactive). Under `NNC(=O)CN1C(c2ccc(Cl)cc2)=Nc2ccc(Cl)cc2C1c1ccccc1` (stereo unspecified) stands 4.53% (inactive). As to `Cc1ccccc1C(=O)Nc1ccc(NC(=O)c2ccc(C(C)(C)C)cc2)cc1`, the viability loss activity score was -4.36% (inactive). Under `O=C1/C(=C/c2cccc(Br)c2)SC(=S)N1CC(=O)N1CCCc2ccccc21` stands -6.26% (inactive); under `COc1ccc2[nH]c3c(=O)n(Cc4ccc(C(=O)NCc5cccnc5)cc4)c(=S)[nH]c3c2c1`, 2.75% (inactive); under `CN1c2ccccc2C(C)(C)C12Cc1cc(NS(=O)(=O)c3ccc(Cl)cc3)ccc1O2` (stereo unspecified), 0.312% (inactive). Under `Cc1cc(C)c2c(c1)CC(C)(C)c1[nH]c(-c3ccccc3)nc1-2` stands -0.635% (inactive). Under `CNC(=O)NC(=O)CSc1ncnc2sc(-c3ccccc3)cc12` stands 7.62% (inactive); under `COCCn1cc(C(=O)NC2CCCCCC2)c2c3ccccc3n(C)c2c1=O`, 2.88% (inactive); under `CCC1=Nc2cc(C(=O)NCCCN3CCOCC3)ccc2Sc2ccc(Br)cc21`, 7.81% (inactive).

For `O=C(Nc1cccnc1)c1cc2c(s1)-c1ccccc1CC2`, the viability loss activity score was 2.6% (inactive).

Take `O=C1CC(c2ccc(F)cc2)CC(O)=C1C=NCCN1CCN(C(=S)Nc2ccccc2)CC1` (stereo unspecified): the viability loss activity score is 8.57% (inactive). Under `CC(c1ccccc1)N1C(=O)c2ccccc2C1Nc1ccc(F)cc1` (stereo unspecified) stands -2.92% (inactive); under `COC(OC)c1nc(SCC(=O)Nc2ccc(C(C)C)cc2)ncc1C(=O)O`, -6.58% (inactive); under `CCN(CC)C(=O)Cn1cc(SCc2ccccc2)c2ccccc21`, -2.18% (inactive).

For the molecule `Cc1noc(C)c1S(=O)(=O)Nc1ccc2c(c1)C(=O)N([C@@H](C)CO)C[C@H](C)[C@H](CN(C)Cc1ccc(C(=O)Nc3ccccc3N)cc1)O2`, the viability loss activity score is 6.72% (inactive). As to `CSc1nc(COc2ccc(C(C)(C)C)cc2)nc(-n2cccc2)c1C#N`, the viability loss activity score was -2.33% (inactive).

As to `COc1cc2c(C(=O)N3CCN(c4ccccc4)CC3)cn(CC(C)C)c(=O)c2cc1OC`, the viability loss activity score was -11.1% (inactive). Under `Cc1ccc(-n2nnnc2-c2cnn(-c3ccccc3)c2C)cc1` stands -4% (inactive); under `COC(=O)C1=C(C)N(C)C(=S)NC1c1ccccc1` (stereo unspecified), -3.34% (inactive). Under `COc1ccc(S(=O)(=O)N(C)C[C@H]2Oc3ccc(NS(C)(=O)=O)cc3C(=O)N([C@H](C)CO)C[C@H]2C)cc1` stands 4.8% (inactive); under `NC(=O)Cn1nnc2sc3c(c2c1=O)CCCC3`, 10.6% (inactive).

On to `Cc1cccc(C)c1N=C1Oc2ccccc2NC1(C)c1ccccn1` (stereo unspecified), for which the viability loss activity score is -0.212% (inactive). On to `CC(C)(C)c1ccc(/C=C/C(=O)NCCCn2ccnc2)cc1`, for which the viability loss activity score is 0.598% (inactive). `Cc1ccc(CN2CCSc3ccc(C(=O)Nc4ccc(F)cc4)cc32)cc1`: the viability loss activity score is 0.172% (inactive). On to `CC[C@]1(O)C[C@@H]2CN(CCc3c([nH]c4ccccc34)[C@@](C(=O)OC)(c3cc4c(cc3OC)N(C)[C@H]3[C@@](O)(C(=O)OC)[C@H](OC(C)=O)[C@]5(CC)C=CCN6CC[C@]43[C@@H]65)C2)C1`, for which the viability loss activity score was 64.7% (active). To `O=C(CC(O)(c1ccccc1)C(F)(F)F)c1ccccc1` (stereo unspecified) belongs -2.63% (inactive).

As for `Cc1ccc(Cl)cc1N(C)C(=O)c1cc2c(-c3ccc(Cl)cc3)nn(C)c2s1`, the viability loss activity score was -0.32% (inactive). To `CCCn1cc(SCC(=O)N2CCc3ccccc32)c2ccccc21` belongs 1.29% (inactive); to `CC1=C(C(=O)Nc2ccccc2Br)C2(CCCCC2)OC1=O`, -3.85% (inactive). Turning to `CC(=O)NN1C(=O)c2ccccc2NC1c1ccccc1` (stereo unspecified), the viability loss activity score is -1.21% (inactive). Take `CC(=O)OCCn1c(=O)c2ccccc2c2ccccc2c1=O`: the viability loss activity score is 0.959% (inactive). To `O=C(O)C1=NN(c2ccccc2)C(=O)/C1=C/c1cccs1` belongs 5.24% (inactive); to `CCCN(C(=O)CCc1nc(-c2ccccc2F)no1)c1ccccc1C`, 14.3% (inactive).
